30 sequences from PubChem BioAssay AID1508600 (Functional Genomics Laboratory (NCATS/FGL), 2020) can be followed below.

Out of some 53,000 sequences screened, about 3,700 (7%) were called active. This excerpt belongs to a sample that is enriched for actives. Unmarked numbers belong to inactive results.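 Rule for the calls: active = gene knockdowns whose robust z-score for IL-1 alpha signal is at least 2 or at most -2, so actives lie on both sides; inactive = the rest.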

The assay is described as follows: Components of the Cytosolic LPS Sensing Pathway: Gene Identification via Genome-wide siRNA Screen.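 Note: robust z of the log signal after scaling to non-targeting control siRNA wells of the plate.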 The settings on record: RAW264.7 macrophages, IL-1a HTRF, actives lie on both sides, screened at 100 nM (by protocol), cells primed 5 h with Pam3CSK4 first. Put shortly:
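Read-out: IL-1a HTRF on supernatant, divided by plate negative-control median ×100, log-transformed and converted to robust z-score. Cells were RAW264.7 given 100 nM siRNA, Pam3CSK4-primed 5 hours, then LipidA-transfected 24 hour.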
(In TR-FRET formats the signal depends on donor and acceptor labels being close together.)
In the case of GGAAAAGUGACGGUAUCUATT against Rpsa, the z-score is -2.04 (active).
To GGCUCCAAUAAAGUGCCUUTT against Elf3 belongs 1.46; to GCAGAAAGAAACGUAAAUGTT against Dhx57, 0.464.
With GGCUGAUCCAUUUUCACAATT against Adam6a the figure was -2.77 (active).
In the case of GCAGAGACGUGAUUGAUCGTT against H2bc18, the z-score was -1.17.
As for GGAGGAGAAGAAGAAGGCCTT against Unc119b, the z-score was 0.28.
In the case of GGGAUAGUGUAAGUUAGUUTT against Dppa4, the z-score was -0.0875.
With CGCAUACUGUGGAAUAGUUTT against Spag4, the z-score was -1.26.
With GCCUGGAAUGCAGAAUCGATT against Vwa2 the figure was -0.0276; with GGUGCAGCACUUCAAAGUGTT against Grap, 2.41 (active); with GGUCCAACGAUAUGUUGACTT against Cyp2c67, 1.27.
With CGUGAUGGGACUUGAGAAGTT against Teddm1a the figure was -0.454; with GCAGGCUACCUCUAAUCCATT against Slc23a3, -0.241; with GCUCUGUGGACUUCUUGGATT against Znrf4, -0.687.
On to CCUGCUCUUCGUUAUCUUGTT against Olfr552, for which the z-score was 1.59.
With CCAGGACCUUAUCAGGUUUTT against Idh2 the figure was 2.44 (active).
With GGUAGUCUGAACACUCUAATT against Msto1, the z-score is 0.427.
With GGUCCAGACAUUUGGAUACTT against Cav2 the figure was 0.428.
For GCAAAGAGGCCUAAUUGAATT against B2m, the z-score is 1.16.
With GGAGAAAUCCCUUCACGGUTT against Mas1 the figure was 0.449.
To CCUUGAGUACUUAUUGCGUTT against Chac1 belongs 0.934; to GGAGACAAAGCAUUAUCUATT against Usp33, -0.366; to GGUUAAACUUGGUGAAUUATT against Kcnj16, 0.901.
For CCUAUAGCAGUGGUUUUCATT against Ece2, the z-score was 2.22 (active).
With GGCAUCCAGACAAGUGAUGTT against Zer1 the figure was 0.699; with GCACCAUUUUGAUCGUCAUTT against Olfr519, 0.341; with GGAGGAUGGCUUUACCGCATT against Mib2, -1.64.
To GGGCAAGAUGGUCAGUAGATT against Tpt1 belongs 0.627.
To CGGUUUAACAGCAAGGGUATT against Sec61a1 belongs -2.75 (active); to GGUCUGCUCAAUGCUAUCATT against Olfr918, -1.47.
